# Compounds with a hit are over-represented: about 12% of the library has one in this group of screens.
# PLK1 PBD block: inhibitors of human PLK1 polo-box domain binding; P53350; 360,000 compounds, 2.8% hits; Potency, µM, actives largely listed as inhibitors; Plk1 PBD binding of FITC phosphopeptide, fluorescence polarization; also: series mostly up to about 57 µM; nearly all actives have a fitted effect of over 65% in size
# G9a block: inhibitors of human histone lysine methyltransferase G9a; 350,000 compounds, 8.8% hits; G9a H3K9 monomethylation, AlphaScreen, 2 h; Q96KQ7; Potency, µM (doses to about 102 µM), most hits filed as inhibitors; also: nearly all actives have a fitted effect of over 75% in size
#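 Enzyme 20 nM + cpd, 15 min RT; add b-H3K9 pep 500 nM / SAM 20 uM; 2 h RT; anti-H3K9me1 Ab 0.5 ug/mL + SA donor / anti-rabbit acceptor beads 20 ug/mL each, 10 min; AlphaScreen read.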
# Sfp PPTase inh: blocks B. subtilis Sfp PPTase activity; Q9F4F7; Biochemical Sfp PPTase activity, qHTS; Potency, µM, usual class: inhibitors; 310,000 compounds, 3.5% hits; AID 1490;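 also: the enzyme is Sfp with the accession as filed and its product quenches rhodamine fluorescence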
#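 After 15 min at room temperature with compound, 15 nM Sfp received 5 uM rhodamine-CoA plus 12.5 uM BHQ-2-ybbR (50 mM Hepes pH 7.6, 10 mM MgCl2). Rate came from the fluorescence difference over 30 min, ex 525/em 598 nm.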
# JMJD2A Tudor: inhibitors of human JMJD2A Tudor domain; Potency, µM (doses to about 114 µM), usual class: inhibitors; AlphaScreen JMJD2A-Tudor / H3K4me3 peptide binding; 390,000 compounds, 4.4% hits; also: nearly all actives have a fitted effect of over 50% in size
# Target sequence (O75164 whole entry, looked up, the tested form may be a part): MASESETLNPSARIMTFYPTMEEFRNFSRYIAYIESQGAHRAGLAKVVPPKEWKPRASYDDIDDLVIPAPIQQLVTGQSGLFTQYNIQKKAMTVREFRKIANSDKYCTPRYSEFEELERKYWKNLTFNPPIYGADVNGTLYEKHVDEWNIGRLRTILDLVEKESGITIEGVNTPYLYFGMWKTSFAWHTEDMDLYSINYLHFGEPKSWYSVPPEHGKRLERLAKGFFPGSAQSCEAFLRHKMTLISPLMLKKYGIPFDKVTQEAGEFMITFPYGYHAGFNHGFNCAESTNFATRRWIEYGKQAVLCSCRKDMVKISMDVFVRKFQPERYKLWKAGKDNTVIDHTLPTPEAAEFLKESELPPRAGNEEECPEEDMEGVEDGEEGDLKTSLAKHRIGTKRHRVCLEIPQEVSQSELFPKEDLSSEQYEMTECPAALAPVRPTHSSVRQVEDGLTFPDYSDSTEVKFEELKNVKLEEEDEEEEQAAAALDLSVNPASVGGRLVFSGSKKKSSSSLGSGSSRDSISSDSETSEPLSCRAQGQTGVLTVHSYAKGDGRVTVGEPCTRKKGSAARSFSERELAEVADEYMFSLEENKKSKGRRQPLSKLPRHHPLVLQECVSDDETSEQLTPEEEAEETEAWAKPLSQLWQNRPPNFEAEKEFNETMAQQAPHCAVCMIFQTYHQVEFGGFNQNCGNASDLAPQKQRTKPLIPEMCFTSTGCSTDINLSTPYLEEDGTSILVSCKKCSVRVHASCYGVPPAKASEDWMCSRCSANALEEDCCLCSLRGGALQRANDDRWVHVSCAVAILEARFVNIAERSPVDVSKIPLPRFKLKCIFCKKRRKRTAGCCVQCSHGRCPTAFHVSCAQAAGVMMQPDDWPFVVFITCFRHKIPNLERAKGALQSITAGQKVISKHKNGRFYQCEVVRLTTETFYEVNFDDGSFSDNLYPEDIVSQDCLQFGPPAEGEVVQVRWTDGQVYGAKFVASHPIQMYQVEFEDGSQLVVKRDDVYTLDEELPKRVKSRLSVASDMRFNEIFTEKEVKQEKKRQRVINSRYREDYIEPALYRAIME
# BAZ2B inh: inhibitors of human BAZ2B bromodomain; AID 504333; Q9UIF8; Potency, µM (series often up to 114 µM), actives largely listed as inhibitors; 360,000 compounds, 4.4% hits; AlphaScreen BAZ2B-H3K14Ac peptide displacement; also: nearly all actives have a fitted effect of over 60% in size
#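 Protein-peptide AlphaScreen: BAZ2B 50 nM, b-H3K14Ac 50 nM, 1x PBS pH 7.4 + 0.01% Tween-20. Preincubation 30 min RT; cpd 30 min RT (top 110 uM); beads 20 min RT, light-protected.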
# HP1b chromo inh: inhibitors of HP1-beta chromodomain binding to methylated histone tails; 390,000 compounds, 0.56% hits; AlphaScreen HP1-beta / biotin-H3K9me3 peptide binding; Potency, µM (top dose mostly 114 µM), usual class: inhibitors; AID 540317; also: nearly all actives have a fitted effect of over 70% in size
#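 AlphaScreen: HP1-beta (50 nM) preformed 30 min with biotin-H3(1-18)K9me3 peptide (50 nM) in PBS pH 7.4, 0.01% Tween-20. Compound added for 30 min at RT, then streptavidin donor/nickel chelate acceptor beads (10 ug/mL) for 30 min.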
# A number is an active result; - = inactive; ? = inconclusive; . = no result given; ! = a repeat was not active; [ ] = remark or other dose. Calls follow the shape of the dose curve; as a rule, active = well fitted curve in the direction sought with a large enough effect; inconclusive = small, poorly fitted or top-dose-only effect, or another doubt; inactive = no such curve, though single readings can be large; an effect the other way counts as inactive or inconclusive.
SMILES,PLK1 PBD block,G9a block,Sfp PPTase inh,JMJD2A Tudor,BAZ2B inh,HP1b chromo inh
CCn1c(CSc2nc3ccccc3s2)nc2ccccc21,-,10µM,-,-,-,-
COc1ccccc1C(c1nnnn1CCc1ccccc1)N1CCCCCC1 (centres undefined),-,-[12.7 µM],-,-,-,-
OC(CNC1CCCc2ccccc21)COc1ccc2ccccc2c1 (centres undefined),-,10µM,-,-,?,?
O=C(C1=C(O)C(=O)N(CCN2CCOCC2)C1c1ccc([N+](=O)[O-])cc1)c1cccs1 (centres undefined),-,?,-,45µM,-,-
COc1ccc(CCNC(=O)CCCn2c(=O)c3ccccc3n(Cc3ccccc3C#N)c2=O)cc1OC,.,-,.,-,-,-
COc1ccc(O)c(/C=N/NC(=S)Nc2cccnc2)c1,-,?,-,25.1µM,.,-
O=C(Cn1cc(S(=O)(=O)N2CCN(c3ccccc3F)CC2)c2ccccc2c1=O)Nc1cccc(C(F)(F)F)c1,.,-,.,-,-,-
Cc1ccc(NS(=O)(=O)c2ccc3c(c2)NC(=O)CCS3)c(Br)c1,-,-,-,-,-,-
CC(CCc1ccccc1)NC(=O)CN1CCc2ccccc2C1 (centres undefined),27µM,-,-,?,-,-
Cc1cccc2cccnc12,-,-[0.501 µM],.,-,-,-
Cc1ccc(/C=N/NC(=O)c2nnn(-c3nonc3N)c2CSc2ccc(Cl)cc2)o1,-,.,-,-,-,-
O=c1cc(OCc2ccccc2)cc[nH]1,-,?,.,11µM,2.8µM,8.9µM
COc1ccccc1N1CCN(C(=O)c2c(C)oc3ncn(C)c(=O)c23)CC1,.,-,.,-,-,-
CC(=O)Nc1c(Cl)c(Cl)c2c(c1Cl)C(=O)c1cc(Cl)ccc1-2,-,.,.,-,.,-
Fc1ccc(N2CCN(c3ncnc4onc(-c5ccc(Cl)cc5)c34)CC2)cc1,.,-,.,-,-,-
Cc1ccc(/C=C2/CNC/C(=C\c3ccc(C)cc3)C2=O)cc1,.,.,-,.,.,.
C=CCOc1ccc(C2/C(=C(/O)c3ccc4c(c3)CC(C)O4)C(=O)C(=O)N2CCCN2CCOCC2)cc1 (centres undefined),-,44.7µM,-,?,-,-
COc1ccc(CN2CCNC(=O)C2CC(=O)O)c(OC)c1 (centres undefined),-,14µM,-,-,-,-
CCCC(=O)C1=C(c2ccccc2)C(C#N)(C#N)C(C#N)=C1N,7.52µM,25.1µM,28.2µM,?,50.1µM,-
CCOC(=O)N1CCN(Cc2nc3cc(NC(=O)CC(C)C)ccc3n2CC)CC1,-,-,-,-,-,-
Cc1cc(N)ccc1N1CCCC1,?,?,14µM,20µM,45µM,50µM
Cc1cc(C(=O)NCc2ccccc2)c(=O)[nH]c1C,-,-,-,-,.,-
Cc1noc(C)c1-c1cccc(-c2nn3c(=O)cc(N4CCNCC4)nc3s2)c1,.,.,.,-,.,.
CCOC(=O)/C(C#N)=C1/C=CN(Cc2ccccc2)C=N1,-,-,-,-,-,-
Cc1cccc(NC(=S)Nn2cnnc2)c1C,?,.,10µM,-,?,-
SMILES,PLK1 PBD block,G9a block,Sfp PPTase inh,JMJD2A Tudor,BAZ2B inh,HP1b chromo inh
COc1cc(C=c2c3ccccc3n3c2cc(-c2ccccc2)[n+]3C)cc(OC)c1OC,4.7µM,.,.,32µM,.,?
N#Cc1c(NC(=O)CSc2ncnc3sccc23)oc(-c2ccco2)c1-c1ccco1,?,?,?,79.4µM,44.7µM,?
COc1ccc2[nH]c3c(=O)n(CCCCC(=O)NCCN4CCCC4)c(=S)[nH]c3c2c1,-,?,79µM,5.6µM,-,?
O=C(N/N=C/c1c[nH]c2ccccc12)c1[nH]c2ccc(Br)cc2c1-c1ccccc1,8.4µM,-,-,?,-,-
COc1ccc(CNC(=O)/C=C/C(=O)O)cc1OC,-,-,-,-,-,-
COCCCNC(=O)c1nn(C)c2c1CS(=O)(=O)c1ccccc1-2,.,-,.,-,-,-
COC(=O)CCC(=O)OC1(C)C(=O)C2=CN(Cc3ccccc3)C(c3ccc(OC)cc3)=CC2=C(Br)C1=O (centres undefined),?,.,-,?,.,?
Cc1ccc(C2c3[nH]c4ccccc4c3C[C@H]3C(=O)N(c4ccccc4C(=O)N4CCC[C@H]4C(=O)O)C(=O)N23)cc1 (some centres undefined),?,-[12.7 µM],-,-,-,-
COC(=O)C(=O)/C=C(\O)c1ccc(C)cc1,-,2µM,?,79.4µM,?,-
COC(=O)C1=C(C)N(Cc2ccccc2)C(=NCc2cc(OC)c(OC)c(OC)c2)N[C@H]1c1cccc(F)c1,-,-[12.7 µM],-,-,-,-
CN(C)c1ccc(NC(=S)c2ccccn2)cc1,13µM,8.9µM,45µM,11µM,2.8µM,13µM
CSc1nc(N)nc2c1ncn2CC(=O)NCCNc1ccc([N+](=O)[O-])cn1,-,.,.,-,.,-
CCOc1cc(CNCc2ccccc2)ccc1OCC(=O)NC1CCCCC1,-,-,-,-,-,-
COc1ccc(Cc2nnc(NC(=O)C3CCN(C(=O)c4ccco4)CC3)s2)cc1,-,79µM,-,-,-,-
CC1(C)CC2(C)OC(=N)C1(C#N)C2(C#N)C#N (centres undefined),-,56µM,-,-,-,-
Cc1cc(Br)ccc1NC(=O)CN(C)C(=O)c1ccc2ccccc2n1,-,?,.,-,?,-
Cc1cccc(NC(=S)NC2CCCC2)n1,-,-,10µM,-,?,-
CCN(CC)S(=O)(=O)c1ccc(NN=C2CCN(C(C)C)CC2)c([N+](=O)[O-])c1,-,44.7µM,-,?,?,-
COC(=O)C1=C(C)NC(C)=C([N+](=O)[O-])[C@H]1c1ccccc1C(F)(F)F,.,.,-,.,.,.
COc1cc(/C=C2\SC(=O)NC2=O)ccc1Oc1ccc([N+](=O)[O-])cc1[N+](=O)[O-],21µM,10µM,56µM,35µM,45µM,?
O=C(NCc1ccc(Cl)cc1)c1cc(-c2cccs2)on1,-,?,25µM,-,-,-
COc1cc2cc(CN(Cc3nnnn3Cc3ccco3)C3CCCCC3)c(=O)[nH]c2cc1OC,?,40µM,10µM,?,-,-
CCOC(=O)C1=C(C)N=c2s/c(=C\c3cc(OC)c(OC)c(OC)c3)c(=O)n2C1/C=C/c1ccccc1 (centres undefined),?,-,-,-,-,-
C/C(=N\Nc1ccc(Cl)c(C(=O)O)c1)c1ccccn1,-,.,79µM,-[11.4 µM],-,-
COc1ccc(C(=O)N2CCC3(CC2)CN(c2ccccc2)C3)cc1,.,-[12.7 µM],-,.,.,.
Cc1ccc(NC(=S)NCc2cccnc2)cc1,-,-[0.501 µM],-,-,-,-
COc1ccc(S(=O)(=O)C(C#N)c2nc3ccccc3nc2N2CCCC(C)C2)cc1 (centres undefined),?,?,-,?,44.7µM,?
COc1ccc(CC(=O)NCc2n[nH]c(=S)n2C)cc1,-,45µM,-,?,-,-
